Laboratory results taken from the supplement of paper PMC8371130.
Where a name gives a salt, the structure may show the parent alone.

Test system: HL-1
Test: relative cell viability (CellTiter-Glo) vs DMSO control (% of DMSO control); higher = more viable cells
In short: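 HL-1 mouse atrial cardiomyocytes were seeded into 384-well plates at 1000 cells per well along with compounds at 40, 200, 1000 or 5000 nM in 0.01% DMSO. After one day, the cells were moved to a hypoxic workstation (1% O2) for 48 h and then reoxygenated for 24 h in a normal incubator, while others remained in normoxia for the same period. Cell viability was measured by CellTiter-Glo luminescence and normalised to vehicle-treated control cells.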

[1] = oxygen condition: hypoxia 48 h (1% O2) + reoxygenation 24 h, 40 nM
[2] = oxygen condition: hypoxia 48 h (1% O2) + reoxygenation 24 h, 200 nM
[3] = oxygen condition: hypoxia 48 h (1% O2) + reoxygenation 24 h, 1000 nM
[4] = oxygen condition: hypoxia 48 h (1% O2) + reoxygenation 24 h, 5000 nM
[5] = oxygen condition: normoxia 72 h, 40 nM
[6] = oxygen condition: normoxia 72 h, 200 nM
[7] = oxygen condition: normoxia 72 h, 1000 nM
[8] = oxygen condition: normoxia 72 h, 5000 nM

| Compound | relative cell viability [1] | relative cell viability [2] | relative cell viability [3] | relative cell viability [4] | relative cell viability [5] | relative cell viability [6] | relative cell viability [7] | relative cell viability [8] |
| --- | --- | --- | --- | --- | --- | --- | --- | --- |
| CCCN(CCC)S(=O)(=O)c1ccc(C(=O)O)cc1 [Probenecid] | 103 | 109 | 108 | 110 | 101 | 104 | 109 | 115 |
| O=C(O[C@H]1CN2CCC1CC2)N1CCc2ccccc2[C@@H]1c1ccccc1 [Solifenacin succinate] | 110 | 111 | 115 | 106 | 104 | 112 | 105 | 113 |
| CC(Oc1c(Cl)cccc1Cl)C1=NCCN1 (stereo not drawn) [Lofexidine  HCl] | 99.4 | 101 | 99.6 | 118 | 98.3 | 103 | 89.6 | 108 |
| COc1cc(Nc2c(C#N)cnc3cc(OCCCN4CCN(C)CC4)c(OC)cc23)c(Cl)cc1Cl [Bosutinib] | 103 | 104 | 107 | 121 | 110 | 125 | 107 | 116 |
| O=c1cc[nH]c(=S)[nH]1 [2-Thiouracil] | 99.6 | 105 | 104 | 104 | 102 | 103 | 100 | 114 |
| CC(=O)Oc1ccccc1C(=O)O [Aspirin] | 94 | 101 | 90.7 | 110 | 95.4 | 105 | 93.6 | 122 |
| CCCOc1ccc(C(=O)OCCN(CC)CC)cc1N [Proparacaine HCl] | 88.3 | 98.9 | 97.8 | 107 | 103 | 92.4 | 78.4 | 106 |
| CN(CCOc1ccc(NS(C)(=O)=O)cc1)CCc1ccc(NS(C)(=O)=O)cc1 [Dofetilide] | 102 | 99.8 | 99.2 | 112 | 101 | 109 | 106 | 107 |
| N=C(N)NCCN1CCCCCCC1 [Guanethidine Sulfate] | 101 | 101 | 96.2 | 113 | 103 | 107 | 103 | 116 |
| COCCOC(=O)C1=C(C)NC(C)=C(C(=O)OC/C=C/c2ccccc2)C1c1cccc([N+](=O)[O-])c1 (stereo not drawn) [Cilnidipine] | 101 | 105 | 110 | 109 | 107 | 109 | 103 | 110 |
| C[C@@H](CN1CC(=O)NC(=O)C1)N1CC(=O)NC(=O)C1 [Dexrazoxane Hydrochloride] | 98.2 | 105 | 104 | 106 | 101 | 96.3 | 92.8 | 94.8 |
| Cc1ccccc1C(=O)Nc1ccc(C(=O)N2CCCC(O)c3cc(Cl)ccc32)c(C)c1 (stereo not drawn) [Tolvaptan] | 97.3 | 104 | 104 | 110 | 96.7 | 104 | 106 | 108 |
| COCCOC(=O)C1=C(C)NC(C)=C(C(=O)OC(C)C)C1c1cccc([N+](=O)[O-])c1 (stereo not drawn) [Nimodipine] | 109 | 108 | 109 | 107 | 108 | 109 | 103 | 104 |
| C[C@@]12C[C@@]3(O)O[C@@H](O1)[C@]1(COC(=O)c4ccccc4)[C@H]3C[C@@]12O[C@@H]1O[C@H](CO)[C@@H](O)[C@H](O)[C@H]1O [Paeoniflorin] | 106 | 102 | 108 | 118 | 107 | 111 | 109 | 118 |
| O=C(CCCN1CCN(c2ccccn2)CC1)c1ccc(F)cc1 [Azaperone] | 107 | 104 | 102 | 103 | 102 | 107 | 110 | 111 |
| NCC(=O)CCC(=O)O [5-Aminolevulinic acid hydrochloride] | 101 | 104 | 105 | 110 | 99.8 | 102 | 100 | 113 |
| CCCCOc1cc(C(=O)NCCN(CC)CC)c2ccccc2n1 [Dibucaine HCL] | 103 | 107 | 108 | 118 | 109 | 110 | 109 | 118 |
| CC(C)C(=O)Nc1ccc([N+](=O)[O-])c(C(F)(F)F)c1 [Flutamide] | 108 | 102 | 101 | 38.7 | 98.3 | 101 | 105 | 37 |
| C=C1CC[C@H](O)C/C1=C/C=C1\CCC[C@]2(C)[C@@H]([C@H](C)CCCC(C)(C)O)CC[C@@H]12 [Calcifediol] | 112 | 106 | 106 | 109 | 103 | 104 | 114 | 117 |
| Cc1nc2c([nH]1)-c1ccccc1N(C(=O)c1ccc(NC(=O)c3ccccc3-c3ccccc3)cc1)CC2 [Conivaptan HCl] | 100 | 98.8 | 46.4 | 47.7 | 98 | 84.2 | 89.2 | 36.5 |
| CCCCC[C@H](O)/C=C/[C@H]1[C@H](O)CC(=O)[C@@H]1CCCCCCC(=O)O [Alprostadil] | 104 | 106 | 107 | 107 | 108 | 102 | 111 | 101 |

| Compound | relative cell viability [1] | relative cell viability [2] | relative cell viability [3] | relative cell viability [4] | relative cell viability [5] | relative cell viability [6] | relative cell viability [7] | relative cell viability [8] |
| --- | --- | --- | --- | --- | --- | --- | --- | --- |
| O=C1C(O)=C([C@H]2CC[C@H](c3ccc(Cl)cc3)CC2)C(=O)c2ccccc21 [Atovaquone] | 98.8 | 103 | 113 | 112 | 98.2 | 104 | 98.5 | 115 |
| CC(C)NCC(O)COc1ccc(CCOCC2CC2)cc1 (stereo not drawn) [Betaxolol] | 99.8 | 98.5 | 100 | 101 | 96.4 | 100 | 99.6 | 108 |
| NS(=O)(=O)c1cc2c(cc1Cl)N=C(CSCc1ccccc1)NS2(=O)=O [Benzthiazide] | 103 | 99.8 | 99.3 | 107 | 99.7 | 93.8 | 100 | 105 |
| N=C(N)NC(=N)NCCc1ccccc1 [Phenformin hydrochloride] | 101 | 95.3 | 99.6 | 74.1 | 101 | 103 | 104 | 71.8 |
| COC(=O)C1=C(C#N)NC(C)=C(C(=O)OC(C)C)C1c1cccc([N+](=O)[O-])c1 (stereo not drawn) [Nilvadipine] | 107 | 105 | 96.3 | 98.7 | 98.3 | 98.1 | 102 | 108 |
| COC(=O)[C@H](c1ccccc1Cl)N1CCc2sccc2C1 [Clopidogrel] | 105 | 103 | 106 | 111 | 108 | 111 | 105 | 119 |
| O=C1NC(=O)C(c2ccccc2)(c2ccccc2)N1 [Phenytoin] | 98.3 | 97.9 | 98.1 | 103 | 95.4 | 61.2 | 93.3 | 99.4 |
| COc1cccc2c1C(=O)c1c(O)c3c(c(O)c1C2=O)C[C@@](O)(C(=O)CO)C[C@@H]3O[C@H]1C[C@H](N)[C@@H](O)[C@H](C)O1 [Epirubicin Hydrochloride] | 96.8 | 102 | 107 | 91.5 | 93.5 | 97.6 | 91.7 | 96.4 |
| O=C(O)CCCN1CCC(O[C@@H](c2ccc(Cl)cc2)c2ccccn2)CC1 [Bepotastine Besilate] | 112 | 108 | 111 | 120 | 113 | 115 | 115 | 131 |
| Cc1ccc(S(=O)(=O)NC(=O)NN2CCCCCC2)cc1 [Tolazamide] | 101 | 103 | 98.3 | 110 | 102 | 99.1 | 106 | 117 |
| C[C@@](Cc1ccc(O)c(O)c1)(NN)C(=O)O [Carbidopa] | 101 | 100 | 101 | 106 | 96.4 | 96.4 | 102 | 110 |
| COC(=O)CCc1ccc(OCC(O)CNC(C)C)cc1 (stereo not drawn) [Esmolol HCl] | 103 | 104 | 105 | 80.4 | 104 | 104 | 108 | 112 |
| COc1cccc2c1C(=O)c1c(O)c3c(c(O)c1C2=O)C[C@@](O)(C(=O)CO)C[C@@H]3O[C@H]1C[C@H](N)[C@H](O)[C@H](C)O1 [Doxorubicin] | 63.3 | 44 | 57.3 | 16.7 | 63 | 55.4 | 52.4 | 13.7 |
| COc1ccccc1OCCNCC(O)COc1cccc2[nH]c3ccccc3c12 (stereo not drawn) [Carvedilol] | 93.5 | 110 | 107 | 108 | 104 | 105 | 107 | 107 |
| CCCCCCCCCCC[C@@H](C[C@@H]1OC(=O)[C@H]1CCCCCC)OC(=O)[C@H](CC(C)C)NC=O [Orlistat] | 104 | 115 | 94.9 | 107 | 108 | 112 | 102 | 103 |
| CCN[C@H]1CN(CCCOC)S(=O)(=O)c2sc(S(N)(=O)=O)cc21 [Brinzolamide] | 101 | 84.5 | 62.4 | 3.36 | 98.2 | 81.9 | 57.5 | 3.09 |
| CC(=O)O[C@H]1C(=O)[C@@]2(C)[C@H]([C@H](OC(=O)c3ccccc3)[C@]3(O)C[C@H](OC(=O)[C@H](O)[C@@H](NC(=O)c4ccccc4)c4ccccc4)C(C)=C1C3(C)C)[C@]1(OC(C)=O)CO[C@@H]1C[C@@H]2O [Paclitaxel] | 42.4 | 42.8 | 39.9 | 30.5 | 52.3 | 52.2 | 33.2 | 22.2 |
| O=C1CCc2ccc(OCCCCN3CCN(c4cccc(Cl)c4Cl)CC3)cc2N1 [Aripiprazole] | 98.7 | 104 | 97 | 97.8 | 99 | 99.7 | 98.7 | 99.9 |
| NC(=O)N1c2ccccc2C=Cc2ccccc21 [Carbamazepine] | 97.1 | 103 | 105 | 106 | 103 | 103 | 95.1 | 109 |
| C[C@H](CS)C(=O)N1CCC[C@H]1C(=O)O [Captopril] | 108 | 103 | 105 | 109 | 105 | 97.2 | 106 | 113 |
